Results reported in PubChem BioAssay (NCATS).
Inconclusive results are not listed. Active and inactive are the calls of the source. Calls follow the shape of the dose curve; as a rule, active = well fitted curve in the direction sought with a large enough effect; inconclusive = small, poorly fitted or top-dose-only effect, or another doubt; inactive = no such curve, though single readings can be large; an effect the other way counts as inactive or inconclusive.

Assays:
[1] = Cellular Toxicity (caspase-3) Hek293 (AID 664);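 also: cells exposed to compound for 16 h at 37 °C before readout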
Method in brief: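 HEK293 cells in complete medium treated 16 h at 37 °C, then Caspase-Glo 3/7 luminescence read after 20 min at room temperature. Normalized to DMSO and 100 uM tamoxifen; AC50 from Hill fit of concentration-response.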

[2] = Cellular Toxicity (caspase-3) N2a (AID 665);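 also: compound exposure lasted 16 h at 37 °C before readout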
Method in brief: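 Mouse N2a neuroblastoma cells, 1500 per well, treated 16 h at 37 °C in complete medium; caspase-3/7 activity by Caspase-Glo luminescence after 1 h. Normalized to DMSO and 10 uM staurosporine; AC50 from Hill fits.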

[3] = Cellular Toxicity (caspase-3) NIH 3T3 (AID 666);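 also: caspase signal read after 16 h compound exposure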
Method in brief: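 Mouse NIH 3T3 fibroblasts (1000/well) treated 16 h at 37 C; caspase-3/7 activity measured by Caspase-Glo 3/7 luminescence after 20 min. Normalized to DMSO and 100 uM tamoxifen; AC50 from Hill fits.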

[4] = Cellular Toxicity (caspase-3) Renal Proximal Tubule (AID 667);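 also: cells exposed to compound for 16 hours at 37 °C before detection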
Method in brief: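 In qHTS format, rat primary proximal tubule cells seeded at 1000 per well are exposed to compounds for 16 hours at 37 °C. An increase in Caspase-Glo 3/7 luminescence indicates caspase activation.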

[5] = Cell Viability - LYMP2-001 (AID 921); also: series mostly up to about 92 µM; nearly all actives have a fitted effect of over 70% in size
Method in brief: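 qHTS, 1536-well; lymphoblastoid cells, 24 hr compound, 37 C; ATP by CellTiter-Glo, 30 min RT; luminescence; Hill-fit AC50.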

[6] = MultiTox-Fluor Cytotoxicity Assay - LYMP1-001 - Dead Cells (AID 946)
Method in brief: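 LYMP1-001 lymphoblastoid cells (2500/well) treated 16 h at 37 C. Dead-cell protease cleavage of bis-AAF-R110 read at Ex/Em 485/520. Normalized to DMSO and 15 uM tetraoctylammonium bromide; AC50 from Hill fits.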

[7] = MultiTox-Fluor Cytotoxicity Assay - LYMP1-001 - Live Cells (AID 947)
[8] = Cell Viability - LYMP1-002 - Assay at 16 hr (AID 948)
Method in brief: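 Acute cytotoxicity is scored as a concentration-dependent fall in intracellular ATP in a human lymphoblastoid line (LYMP1-002) after 16 hr compound exposure at 37 C, measured by luciferase luminescence.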

[9] = MultiTox-Fluor Cytotoxicity Assay - LYMP1-002 - Live Cells (AID 955)
Method in brief: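 Human lymphoblastoid LYMP1-002 cells, 2500/well, treated 16 h at 37 C in complete medium. Live-cell protease activity via GF-AFC fluorescence (Ex/Em 405/510) after 60 min reagent incubation; AC50 from Hill fits.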

[10] = MultiTox-Fluor Cytotoxicity Assay - LYMP1-002 - Dead Cells (AID 960); also: nearly all actives have a fitted effect of over 60% in size
Method in brief: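 Human lymphoblastoid LYMP1-002 cells, 2500/well, treated 16 h at 37 C; dead-cell protease cleavage of bis-AAF-R110 read by fluorescence (485/520); normalized to DMSO and 15 uM tetraoctylammonium bromide; AC50 from Hill fit.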

[11] = MultiTox-Fluor Cytotoxicity Assay - LYMP1-003 - Dead Cells (AID 961); also: nearly all actives have a fitted effect of over 70% in size
Method in brief: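 LYMP1-003 human lymphoblastoid cells (2500/well) exposed to compound 16 h at 37 C in complete medium; dead-cell protease read with bis-AAF-R110 fluorescence (Ex/Em 485/520) after 60 min at room temperature. Normalized to DMSO and 15 uM tetraoctylammonium bromide; AC50 from Hill fit.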

[12] = MultiTox-Fluor Cytotoxicity Assay - LYMP1-003 - Live Cells (AID 962);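 also: cytotoxic hits lower the live-cell protease signal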
Method in brief: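 LYMP1-003 lymphoblastoid cells, 2500/well in complete medium, treated 16 h at 37 C; live-cell protease cleavage of GF-AFC read by fluorescence (Ex/Em 405/510) after 60 min reagent; AC50 from Hill fits of concentration-response.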

[13] = Cell Viability - LYMP1-003 - Assay at 24 hr (AID 963)
Method in brief: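 Human lymphoblastoid LYMP1-003 cells, 2500/well, treated 24 h at 37 C in complete medium. Viability read as intracellular ATP by CellTiter-Glo luminescence after 30 min at room temperature; AC50 from Hill-equation fits of qHTS concentration-response.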

[14] = Cell Viability - LYMP1-003 - Assay at 40 hr (AID 964); also: series mostly up to about 92 µM; nearly all actives have a fitted effect of over 60% in size
Method in brief: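 LYMP1-003 human lymphoblastoid cells, 2500/well, preincubated 5 h at 37 C, then treated with compound for 40 h at 37 C. Intracellular ATP read by CellTiter-Glo luminescence after 30 min at room temperature; AC50 from Hill-equation fits.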

[15] = Cell Viability - LYMP2-003 (AID 965);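 also: cells exposed to compounds for 24 h before reading; nearly all actives have a fitted effect of over 50% in size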
Method in brief: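 Acute cytotoxicity is scored as a concentration-dependent drop in intracellular ATP, measured by luciferase luminescence in human lymphoblastoid cells treated for 24 hours at 37 C. AC50 values derive from Hill-equation modelling.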

[16] = Cell Viability - LYMP2-004 (AID 966); also: nearly all actives have a fitted effect of over 65% in size
Method in brief: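 Lymphoblastoid LYMP2-004 cells, 2500 per well, were preincubated for 5 hr and then treated with compound for 24 h at 37 C in complete medium. Viability was read as cellular ATP by CellTiter-Glo luminescence, and AC50 values were taken from Hill fits to concentration-response data.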

[17] = Cell Viability - LYMP2-005 (AID 967); also: series mostly up to about 92 µM
Method in brief: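 qHTS viability screen in LYMP2-005 cells: 24 h at 37 C with compound, ATP luminescence via CellTiter-Glo, AC50 from Hill curves.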

[18] = Cell Viability - LYMP2-009 (AID 968); also: series mostly up to about 92 µM; nearly all actives have a fitted effect of over 55% in size
[19] = Cell Viability - LYMP2-011 (AID 969); also: nearly all actives have a fitted effect of over 60% in size
Method in brief: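 2500 cells/well in complete medium, compound-treated 24 h at 37 C. Viability read as intracellular ATP by CellTiter-Glo luminescence after 30 min at room temperature. AC50 from Hill fits of qHTS concentration-response data.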

[20] = Cell Viability - LYMP2-013 (AID 970); also: series mostly up to about 92 µM; nearly all actives have a fitted effect of over 55% in size
Method in brief: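 Human lymphoblastoid LYMP2-013 cells, 2500/well, treated 24 h at 37 C in complete medium; viability as intracellular ATP by CellTiter-Glo luminescence after 30 min. AC50 from Hill fits of qHTS concentration-response.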

[21] = Cell Viability - LYMP2-015 (AID 971); also: nearly all actives have a fitted effect of over 55% in size
Method in brief: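 LYMP2-015 human lymphoblastoid cells (2500/well) in complete medium, compound-treated 24 h at 37 C; viability read as cellular ATP by CellTiter-Glo luminescence after 30 min at room temperature. AC50 from Hill-equation fits of qHTS concentration-response data.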

[22] = Cell Viability - LYMP2-017 (AID 972); also: series mostly up to about 92 µM; nearly all actives have a fitted effect of over 55% in size
Method in brief: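 LYMP2-017 human lymphoblastoid cells (2500/well) settled 5 hr at 37 C, then exposed to compound 24 hr at 37 C in complete medium. Viability taken as intracellular ATP by CellTiter-Glo luminescence after 30 min at RT; AC50 from Hill fits.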

[23] = Cell Viability - LYMP2-021 (AID 974)
Method in brief: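 Human lymphoblastoid LYMP2-021 cells, 2500/well in complete medium, treated 24 hours at 37 C. Intracellular ATP by CellTiter-Glo luminescence (30 min, RT); AC50 from Hill fits of concentration-response.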

Measured: outcome

C[C@@H]1[C@H](O)[C@@H](C)/C=C/C=C/C=C/C=C/C=C/C=C/C=C/[C@H](O[C@@H]2O[C@H](C)[C@@H](O)[C@H](N)[C@@H]2O)C[C@@H]2O[C@](O)(C[C@@H](O)C[C@@H](O)[C@H](O)CC[C@@H](O)C[C@@H](O)CC(=O)O[C@H]1C)C[C@H](O)[C@H]2C(=O)O
inactive: all assays above
